# In the library only some 7.2% were active in any assay of this set; here they are far more common.
# FLuc inh: Photinus pyralis luciferase inhibition; P08659; purified P. pyralis luciferase, luminescence, biochemical; Potency, µM (doses to about 115 µM), most hits filed as inhibitors; hit rate 2.5% among 76,000; note: nearly all actives have a fitted effect of over 65% in size
# Target sequence (P08659 whole entry, looked up): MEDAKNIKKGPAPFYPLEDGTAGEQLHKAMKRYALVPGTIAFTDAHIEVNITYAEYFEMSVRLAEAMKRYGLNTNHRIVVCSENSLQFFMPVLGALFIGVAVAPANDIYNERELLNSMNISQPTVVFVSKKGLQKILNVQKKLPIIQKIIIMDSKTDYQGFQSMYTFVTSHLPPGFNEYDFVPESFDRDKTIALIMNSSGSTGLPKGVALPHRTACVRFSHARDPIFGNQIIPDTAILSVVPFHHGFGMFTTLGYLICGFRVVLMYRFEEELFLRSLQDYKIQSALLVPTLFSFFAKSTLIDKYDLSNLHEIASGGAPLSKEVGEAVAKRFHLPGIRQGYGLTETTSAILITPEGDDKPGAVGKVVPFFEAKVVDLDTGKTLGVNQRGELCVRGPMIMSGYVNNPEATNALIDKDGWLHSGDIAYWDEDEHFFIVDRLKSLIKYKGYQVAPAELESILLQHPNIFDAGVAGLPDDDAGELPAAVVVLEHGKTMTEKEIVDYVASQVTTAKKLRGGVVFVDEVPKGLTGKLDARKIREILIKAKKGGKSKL
#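 Purified 10nM P. pyralis luciferase with 10uM D-luciferin and 10uM ATP in 50mM Tris acetate pH 7.5, 10mM Mg acetate, 0.01% Tween-20, 0.05% BSA. qHTS titration; luminescence read by CCD imager.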
# hNpr1 antagonist: blocks ANP-stimulated signaling of human Npr1 receptor; hit rate 1.6% among 76,000; HEK293 hNpr1 GloSensor cGMP, ANP-stimulated luminescence; P16066; Potency, µM (doses to about 46.3 µM), inactives show at the top dose activity change, negative = inhibition, usual class: inhibitors; calls by dose curve; note: nearly all actives have a fitted effect of over 60% in size
#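 Compound pre-incubated 30 min at room temperature on GloSensor-loaded HEK293 cells stably carrying hNpr1 and the pGS-40F cGMP biosensor. Stimulation uses hNppA at 0.1 nM final; luminescence is taken at baseline and 20 min post-agonist.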
# SNCA expr inhib: reduces expression of the alpha-synuclein gene; HEK-293 SNCA-luciferase knock-in, luminescence, 24 h; Potency, µM (top dose mostly 57.2 µM), for the others: at the top dose activity change, negative = inhibition, hits mostly inhibitors; hit rate 0.17% among 140,000; AID 1671194;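 note: plate controls were DMSO cells for no effect and cell-free wells for full effect; nearly all actives have a fitted effect of over 45% in size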
# 3T3 cytotox: kills NIH 3T3 cells; NIH 3T3 viability, CellTiter-Glo ATP luminescence, 48-72 h; Potency, µM (series often up to 96.7 µM), for inactives: at the top dose activity change, negative = cytotoxicity, hits mostly inhibitors; hit rate 4.3% among 94,000; AID 1345082; note: nearly all actives have a fitted effect of over 55% in size
#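 First NIH 3T3 cells are plated at 400 cells/well; next compound is pinned in; then plates incubate 48 or 72 hr at 37 °C; finally CellTiter-Glo is added and luminescence read after 10 min.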
# HEK293 viab: counter-screen for SNCA expression inhibitors: cell viability | HEK-293-SNCA-luc viability, GF-AFC fluorescence, 24 h | Potency, µM (titrated, usually from 57.1 µM), inactives show at the top dose activity change, negative = cytotoxicity, hits mostly cytotoxic | hit rate 0.12% among 150,000 | AID 1671193;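 note: 0% = DMSO-treated cells and -100% = medium-only wells without cells; nearly all actives have a fitted effect of over 30% in size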
#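 Cytotoxicity counterscreen: after 24 h compound treatment of genome-edited SNCA-luciferase HEK-293 cells, live-cell protease substrate GF-AFC read by fluorescence after 30 min; activity scaled between DMSO (0%) and medium-only (-100%), curves Hill-fitted.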
# HEK cytotox: kills HEK 293 cells; Potency, µM (titrated, usually from 115 µM), inactives show at the highest dose activity change, negative = cytotoxicity, hits mostly inhibitors; HEK 293 viability, ATP luminescence (CellTiter-Glo), 48-72 h; AID 1345083; hit rate 6.6% among 94,000; note: nearly all actives have a fitted effect of over 60% in size
#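 HEK 293 seeded at 250 cells/well receive compound via pintool. After 48 or 72 hr at 37 degree Celsius, 5% CO2 and 95% humidity, CellTiter-Glo is dispensed and luminescence read following 10 min at room temperature.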
# * = called active by the depositor; i = inactive; ? = inconclusive; . = no result shown; [ ] = remark or other dose. Unless noted, calls come from the whole dose curve; as a rule, active = well fitted curve in the direction sought with a large enough effect; inconclusive = small, poorly fitted or top-dose-only effect, or another doubt; inactive = no such curve, though single readings can be large; an effect the other way counts as inactive or inconclusive. Unless noted, % is set by controls: 0 for no effect and ±100 for the full control effect; potency is the fitted concentration of half-maximal effect.
SMILES,FLuc inh,hNpr1 antagonist,SNCA expr inhib,3T3 cytotox,HEK293 viab,HEK cytotox
O=C1CCN(Cc2cccc(F)c2)CCCC(c2nc(-c3cccnc3)no2)CCN1 (stereo unspecified),i,2.0%,-8.7%,?,-2.0%,79.4µM*
CC(C)C(=O)N1CCc2c(n(Cc3ccccc3)n(-c3ccccc3)c2=O)C1,i,-3.0%[70.6 µM],14.9%[87.6 µM],22.4µM*,-16.2%[87.6 µM],3.7%[172 µM]
CC1(COc2ccc(-c3nc(COc4ccccc4)no3)cn2)CCCNC1 (stereo unspecified),35.5µM*,?,93.9%,?,-6.8%,?
C=C1CC23CC(=O)C4C(CO)(CO)CCCC4(C)C2CCC1C3 (stereo unspecified),.,.,.,.,-7.8%,.
COc1cccc(-c2ccc(NC(=O)C3CCCN(C(=O)CC(F)(F)F)C3)cc2)c1 (stereo unspecified),?,15.8µM*,33.1%,?,-6.1%,?
O=C(NC1CCCC1)N1CCCC1C(=O)N1CCCC1c1nc2ccncc2[nH]1 (stereo unspecified),.,.,-21.4%,-15.0%,-27.0%,i
C[S+](=O)([O-])c1ccc(-c2cc3c(cn2)CN(CCc2ccccc2)CCN3)cc1,?,-10.0%[70.6 µM],-1.8%[87.6 µM],?,-23.6%[87.6 µM],?
COc1cccc(CN2C(=O)OC3(CCN(Cc4ccc5c(c4)CCO5)CC3)C2(C)c2cccnc2)c1 (stereo unspecified),i,1.9%,-7.2%,?,-9.9%,?
COc1ccccc1CN1CCC2(CC1)OC(=O)N(Cc1ccccc1)C2(C)c1ccccc1 (stereo unspecified),i,-12.2%,?,?,-15.3%,50.1µM*
Brc1ccc(-c2ccnc3nc(C4CCCO4)nn23)s1 (stereo unspecified),i,-1.2%,18.5%,?,-0.5%,3.6%
COc1ccccc1-c1cccc(C(=O)N2CCN(C(=O)c3cccc(Cl)c3)CC2)c1,.,.,-8.2%,?,4.6%[12.5 µM],39.8µM*
Cc1nc(-c2ccccc2)n(CC(=O)Nc2ccccc2)c(=O)c1CCO,i,1.2%,-15.6%,?,-12.6%,?
Cn1ncc2c(C(=O)NC3CC3)cc(-c3cc(Cl)cc(Cl)c3)nc21,.,.,4.2%,i,6.2%,i
Cn1ncc2c(C(=O)NC3CCCC3)cc(-c3ccc(Cl)nc3)nc21,.,.,-1.0%,-27.3%,9.1%,-0.7%
COc1ccc(C(=O)N2CCC(C(=O)N3CCCCCCNC(=O)CC3)CC2)cn1,i,1.1%,9.9%,0.9%,3.0%,-4.6%
CCOC(=O)c1cccc(NC(=O)c2ccc3c(c2)N(CC)C2CCCCN2C3=O)c1 (stereo unspecified),i,-28.2%,-8.5%,39.8µM*,2.7%[12.5 µM],39.8µM*
Cc1noc2c(N(C)C)cc(-c3cccc(C(F)(F)F)c3)nc12,i,-23.9%[70.6 µM],-3.5%[87.6 µM],?,-3.4%[87.6 µM],-12.9%[172 µM]
COc1ccc(-n2c(=O)c3c(n2Cc2ccccc2)CN(C(C)=O)CC3)cc1,i,5.1%[70.6 µM],-0.1%[87.6 µM],?,3.4%[87.6 µM],2.5%[172 µM]
CC(=O)Nc1ccc(NC(=O)c2nc(S(=O)(=O)Cc3ccc(F)cc3)ncc2Cl)cc1,.,.,?,.,7.94µM*,.
O=C1NCCCCCCN(Cc2ccc(C(F)(F)F)cc2)[C@H]2CCC[C@@H]12,i,-22.6%,-10.2%,?,-27.3%,39.8µM*
O=C(NCCCc1ccccc1)c1ccc2nc(-c3cccnc3Cl)oc2c1,.,.,48.4%[87.6 µM],44.7µM*,-3.5%[87.6 µM],?
O=C(Nc1ccc(F)cc1)C1CC(=O)N(c2n[nH]c3cc(Br)ccc23)C1 (stereo unspecified),i,-5.9%,-0.6%,-22.2%,-6.2%,-1.3%
COc1cccc(CNC(=O)c2c(C)oc3ccn(Cc4ccc(F)cc4)c(=O)c23)c1,i,-18.9%,-1.2%,?,-19.5%,39.8µM*
O=[S+]([O-])(NC1CCN(c2nccc(Nc3ccccc3F)n2)CC1)c1ccccc1,.,.,-9.1%,?,-1.2%[12.5 µM],?
Cc1ccc2c(n1)N(C)[C@H](CO)CCN(Cc1ccc(Cl)cc1)C2,i,-1.8%[70.6 µM],-1.2%[87.6 µM],?,-0.8%[87.6 µM],70.8µM*
CC(=O)c1c(C)nn(CC(=O)N2CCN(c3ccnc(C)c3)CC2)c1C,i,-2.3%,-12.5%,i,6.3%,4.3%
